We go through 29 molecules from the supplement of paper PMC12632987.

In all, about 4,500 sequences were measured (“median log2 fold change of GCK-ALFA target abundance (FLAG IP / Myc IP barcode read proportion)”: median about 0.078, lowest 2% from about -0.6 on). This excerpt belongs to a sample that is enriched for the lowest values.

B1: GBRAP_184_5289 (protein)
chain: MVEEVVIEAENAEEAIKKIKEAAEKAKKEGKKLRLYLFLKNVDVEGFKKIAELLKELKEEGIIEDAIVEILDERTEEETDKFVEIADKAGIRLVIALSDE
B2: GBRAP_128_3375 (protein)
chain: VNEEFLKEIEELVEKMLESSVEEVRELTKKIVELLSKASLEEQEAAVEIILEKLPEFSVEKLEAIADVLREERKKASPELQELLADVEVEALNEAEEKEE
B3: GBRAP_184_5038 (protein)
chain: AIKEVTIEAKDLEELKAKLAELEEEMKNFKGDLIVHVKSPKFTKEMVEELMSTLKNMLDKGYISSATVGLDGEMTEEVVDLAVKLADEAGIKVVLALDEE
B4: GBRAP_11_2726 (protein)
chain: RKETILKFAKEAEALAKEIEKLIKEGPTKEGLEKLAKKAKALYEAAKKAGLPEDIVETLKIAAELLKEAIADPKNAEKYLREAAAAFRVAAGLLLLEAEE
B5: GBRAP_14_3852 (protein)
chain: IEELIKAVEETAKETKEMAKEVLPEHAEEVNKKIEELAKKIIKKIKEENLNKEEVAELMDEFAEELAKFIKEKGFANETEIAAIRATILNEAALKLDEIE
B6: GBRAP_150_3939 (protein)
chain: DLEELLLLAQGIETDLELALEPGFDKLKLAERALELAKDIAKESDEELKKLAEELIKLLEEAIKAIKAGAEEKEIQKLLEEALRKARELIEEIEKKIEEE
B7: GBRAP_9_7172 (protein)
chain: LKAAAAAAIAELREARDFILEIAPEAAAGAVDAAFDALIAALEAARADPTVTPEQFEATLAAGFAAIRAAAAAHLSPEVAAAVETEMLTVRDIADEKLDE
B8: GBRAP_95_7026 (protein)
chain: EDDQLLVDSLTEVLETYVDLGDEERAREAARRLVRALRENGILPLPKSISVEAAKLILEVALEELDLEELEALAKQLIEATKDEEVRKYAEAKIAEKRAR
B9: GBRAP_52_6035 (protein)
chain: MEERMRELARRIVELLLAGREEEARRLIREAVETLSEEELKLLGEELARLAREAAPEDLDAIMEAAFLLADALEEGGYDEVLADDLLARVAAAAVANLQA
B10: GBRAP_52_6042 (protein)
chain: MEERMRELAEEILALYLEGREEEARKLIREAVETLSEEELKLLGEALAELAREAPPEHLDAYMQAAFDLADALEEAGYDEVLADDLEARVAAAAVENLKR
B11: GBRAP_52_6034 (protein)
chain: MRERMRRLAEEAVALALAGDEEGAKALIKEAVETLSEEELKLLGEELARLAREAAPEDLDAIMEVAFWLADALIEAGYDEVFADDLEARVARAAVENLQA
B12: GBRAP_160_4751 (protein)
chain: SEALKKLKEEVKKIFEEGIEMLKEVPAEEAPTVLRGVMGEVLMEVFSSEAASDELEEEVGEVVDKAEAEAAANANAPVEYHIELLEKAKKEILEIIEKEI
B13: GBRAP_52_6275 (protein)
chain: MEEEAERLAEEFIRVALEGSEEEIREFARRLVEEKSEELIARVLEIVVEKAEELNAEEIEKLLEAVLILEGELEEAGRDPLPAQDAAARLAKLHEEKLKE
B14: GBRAP_78_6606 (protein)
chain: EVEELLEEAIELLSKAAKLLKELPPEVRDELMDLLVEAMSLLLESIEEGPNLKLLEEALKHVEEAIELLKKEKTPEAEKIIKLLEEAKEKIEKAIKLLKK
B15: GBRAP_184_5238 (protein)
chain: KVLEVTVEAADAEELRAKLEAVFAEAEAAGARVRLDVLVEELTPEKVDVLTEEIARMAAAGLLDLVEVTSSTPIAEEHIDRLVAAADAAGVRLVIAEPDE
B16: GBRAP_57_6464 (protein)
chain: MSPLEKALEHFEKAIKLIEEGASLEEILEEVEKGLEELDHTLLLDILLLLDPSARSDLSREELRERLLELVRRYLEEKGREEALKALKLMAGQVEMALTE
B17: GBRAP_125_3136 (protein)
chain: KRAALLALAEALARAMGFSEEEIAEIRRLAEAHDPAQTIVAIFLAAGAEEAAELAAEVLDKLSEEEIAALRALAEAARDLPLEEAVARLLAALKEAKAKL
B18: GBRAP_52_6252 (protein)
chain: MRARLRADAREILELVKEGREEEARRLAREIAETYNEEELRLFIDEFAALAAEAPKEDIDDVWRAAEILAEALEEAGWEEVLVDDALARTAAALVKVEAK
B19: GBRAP_184_5187 (protein)
chain: MVVEEELEIEDVAEARAKIAAIGERIAGKKAKLRVIVKAKKITVEIARTIMEGLGAIKAAGNATDITVELVGEMSEEVIDTAVELAKKAGIRVVIAMSEE
B20: GBRAP_11_2656 (protein)
chain: KKEAYKKAAELAEEAAKALQKLIEEGVDDEELIEKLRKLIEELKKLAEEELDEADKKEVEVVVELFEEFLADEENRLQLAEELLAGLRVLAGNFQLKADE
B21: GBRAP_84_7007 (protein)
chain: SREQEILEITNKILEKGSIELKKKLLTYLILKNENKAATLALNYLLEEDPEAAVEALDEATEAYEEGKEEEVRKELLELAKKEGEEVYALVEELLELIDE
B22: GBRAP_84_7005 (protein)
chain: SREEEIVEITAEILEKASIETKALLLTYLILKNANKAATLALNDLLEEDPEAAVEALDRATEAYEEGKEEEVEKELLEKAKEEGEELAELVERLLELLKE
B23: GBRAP_84_7006 (protein)
chain: EREEEIVKLTKEILEKGSIELKALLLTYLILKNENKAATLALNDLLKEDPEAAVEALDRATEAYEEGKEEEVEKELKEKAKKEGKEVAELVEKLIKLLEE
B24: GBRAP_166_4935 (protein)
chain: SLEKIYEETKKKVIELAKKALTADEEERIDLAIEIEELLKEAKEKGLTPEQLKEILLEALKELEEDPEVAEFLLRMILAASEMDEELQDVILEALEEFKK
B25: GBRAP_128_3437 (protein)
chain: AQEELLQEALELLDEIVESDVETAAELAKQLAELLGQLDEESRDEVVEYFEEKAKELTEEKLEAVADALREQVPQLDADTANAVNEMIVILGEQILELEE
B26: GBRAP_160_4322 (protein)
chain: KEELEELEKRIKEIAEEAKKMIKGQSAEEKITIVKVALGDIILEVESNPAVSDELEDKVAEIADAAEAYLDAHPDLSEEEVIALLEEAVKKILELIKEEK
B27: GBRAP_137_3640 (protein)
chain: MKVTIRVERHEDLVEITITVDDPEKAEEVAELITDLAVAHGALAISVEIKEDGTLEAVIWVPVERAEALIAAIVDALQSKFGATVTVEDLDTGEVRTYTP
B28: GBRAP_184_5202 (protein)
chain: AIVERTIEFENEEELKEKLKELLEELKGFKGTVYIHVEAPEITEEMAKLLIEFVKEIKENGYATEIIVDIEGEVSEEVRDLLLDEFAKIGAKVVIALSEE
B29: GBRAP_11_2682 (protein)
chain: RKEALERAAELAERAAELAERLLEEGVDNEELLEELRRALEELRRLVKEHLDEAHRTLVEIAEEELEEALADPENAAAHIERLLAAARVLRYNLEEELEE

The target of this test is GABARAP, O95166. Nature of the test: median log2 fold change of GCK-ALFA target abundance (FLAG IP / Myc IP barcode read proportion) (log2 ratio); each designed protein is fused to an ALFA-tag nanobody in HEK293 cells to bring the named protein to FLAG-tagged glucokinase (GCK); Myc marks an untargeted standard; higher = target protein stabilised (more abundant). The settings on record: target protein: 3xFLAG-MCP-GCK-ALFA reporter; HEK293 landing pad (RPLP). The method, boiled down: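 Sequencing of reverse-transcribed, amplified circular RNA barcodes from anti-FLAG and anti-Myc immunoprecipitates provided the readout for an ALFA-nanobody-fused binder library recombined into HEK293 landing-pad cells. Those cells were induced with 2 μg mL^−1 doxycycline, transfected with a plasmid expressing a FLAG-tagged target and a Myc-tagged standard, and lysed after 48 h. Target abundance is the per-binder median log2 ratio of FLAG to Myc barcode read proportions. Only barcodes at a proportion of ≥10^−7 in both replicates and binders with ≥3 barcodes per replicate were kept, with a 10^−6 pseudocount added before the two replicates were pooled.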
Chain of GABARAP, O95166 (O95166 whole entry, the tested form may be a part): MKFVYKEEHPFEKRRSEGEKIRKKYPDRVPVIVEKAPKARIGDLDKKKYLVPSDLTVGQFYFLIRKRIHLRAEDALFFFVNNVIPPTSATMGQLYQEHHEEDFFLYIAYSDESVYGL
Regarding B1, the “median log2 fold change” value is -0.121.

In the case of B2, the “median log2 fold change” value is 0.132.

Turning to B3, the “median log2 fold change” value amounted to 0.0979.

With B4, the “median log2 fold change” value is 0.0545.

In the case of B5, the “median log2 fold change” value came out at 0.15.

As for B6, the “median log2 fold change” value came out at 0.139.

For B7, the “median log2 fold change” value is -0.00921.

Turning to B8, the “median log2 fold change” value was found to be 0.182.

With B9, the “median log2 fold change” value is -0.612.

With B10, the “median log2 fold change” value was -0.435.

Consider B11, for which the “median log2 fold change” value is -0.573.

For B12, the “median log2 fold change” value is -0.117.

As for B13, the “median log2 fold change” value was 0.0823.

On to B14, for which the “median log2 fold change” value is -0.743.

On to B15, for which the “median log2 fold change” value came to 0.168.

Consider B16, for which the “median log2 fold change” value is 0.249.

Consider B17, for which the “median log2 fold change” value is -0.351.

B18: the “median log2 fold change” value is -0.272.

Take B19: the “median log2 fold change” value is 0.57.

Regarding B20, the “median log2 fold change” value turned out to be 0.336.

As to B21, the “median log2 fold change” value is -0.316.

B22: the “median log2 fold change” value is -0.259.

For the molecule B23, the “median log2 fold change” value is -0.666.

Turning to B24, the “median log2 fold change” value came out at 0.184.

In the case of B25, the “median log2 fold change” value is -0.0498.

Regarding B26, the “median log2 fold change” value is 0.161.

In the case of B27, the “median log2 fold change” value was -0.0441.

With B28, the “median log2 fold change” value is -0.159.

Take B29: the “median log2 fold change” value is -0.882.
